A selection: hits, their analogues and other compounds. The true share with any hit is near 3.5%.
BJeLR lethal = kills HRASV12-expressing BJeLR cells | BJeLR (HRASV12) viability, CellTiter-Glo ATP luminescence, 48 h | inhibition, % (no concentration beside the values) | hit rate 0.17% among 300,000 | AID 1554; in the data active = inhibition above about 50%; inconclusive = no clear call, values can overlap the other calls
BoNT A protease = inhibitors of Botulinum neurotoxin A light chain protease. multiplex microsphere protease substrate cleavage, flow cytometry. inhibition, % at 10 µM. hit rate 0.17% among 360,000. AID 588499; note: plate controls were buffer without enzyme for full effect and enzyme alone for no effect
BoNT F protease = inhibitors of Botulinum neurotoxin F light chain protease; Multiplex microsphere protease cleavage assay, flow cytometry; inhibition, % at 10 µM; hit rate 0.22% among 360,000; AID 588497; in the data active = inhibition above about 35%, passing the limit was not always enough; inconclusive = no clear call, values can overlap the other calls; note: plate controls were buffer without enzyme for full effect and enzyme alone for no effect
Bead autofluor = compound fluorescence in toxin protease inhibitor counterscreen; compound autofluorescence counterscreen, microsphere flow cytometry; hits give high values; fluorescence intensity (concentration not given with the values); hit rate 3.1% among 360,000; AID 624483; in the data active = fluorescence intensity above about 16000; inconclusive = no clear call, values can overlap the other calls
Anthrax LF prot = blocks Bacillus anthracis lethal factor protease; P15917; multiplex microsphere protease cleavage assay, LF; inhibition, % at 10 µM; hit rate 0.12% among 360,000; note: plate controls were buffer without enzyme for full effect and enzyme alone for no effect
The depositor's hits bear a star; ? = inconclusive; . = no result shown. Cut-off read from the data, not from the text of the source, unless noted: active = inhibition above about 30%; inconclusive = no clear call, values can overlap the other calls; inactive = below that.

SMILES	BJeLR lethal	BoNT A protease	BoNT F protease	Bead autofluor	Anthrax LF prot
CCN1C(=O)[C@@H]2[C@@H](c3ccc(SC4CCCCC4)cc3)N3CCCC[C@@]3(C(=O)OC)[C@@H]2C1=O	6	-2	27	16473*	7
COc1ccc(N2C(=O)C3C4C=CC(C4)C3C2=O)c(OC)c1 (stereo unspecified)	-12	0	1	22210*	1
Cc1cccc(NC(=S)NC(=O)/C=C/c2ccco2)n1	-3	0	-2	2545	0
Nc1nc(-c2ccc(Cl)cc2)c(S(=O)(=O)c2ccccc2)s1	-4	-1	-10	2139	-4
Nc1ccccc1C(=O)NNc1ncc(C(F)(F)F)cc1Cl	2	?	-4	22928*	-1
CN1CCc2c(sc3c2C(=O)NC(c2cn(Cc4ccccc4)c4ccccc24)N3)C1 (stereo unspecified)	-5	11	-11	20205*	16
CC(C)Oc1ccc(C2c3c(oc4ccccc4c3=O)C(=O)N2CCCN2CCOCC2)cc1 (stereo unspecified)	-5	?	-3	24300*	-1
Cn1c(CN2CCCC(C(=O)c3ccc4c(c3)OCO4)C2)nc2ccccc21 (stereo unspecified)	-2	0	4	2354	0
O=C(Nc1cccn2ncnc12)c1ccccc1	-3	3	5	21325*	-2
CSc1cc(-c2ccccc2)n(Cc2ccccc2Cl)c(=O)c1C#N	51*	0	0	2112	-2
Cc1nc2ncnn2c(N2CCCC(C(=O)Nc3ccc4c(c3)CCC4)C2)c1C (stereo unspecified)	10	-1	-4	10343	-3
NC(=O)CNC1CC(=O)N(CCc2ccccc2)C1=O (stereo unspecified)	-8	0	0	23483*	-2
CCSc1ccccc1C(=O)Nc1cccnc1	4	?	-2	23629*	-1
Nc1nnc(CC(=O)N/N=C/c2ccc(-c3ccc(F)cc3)o2)s1	-12	4	38*	4152	?
CC1CCCCN1C(=O)c1ccc(NC(=O)c2ccccc2Cl)cc1 (stereo unspecified)	-11	0	-3	4453	-2
C=CCn1c(C(CCCC)CC(C)O)n[nH]c1=S (stereo unspecified)	-21	0	0	2156	-1
CC(C)C1C(=O)N(Cc2cn(CC3CCCCC3)nn2)CCS(=O)(=O)N1Cc1ccc(-c2ccc(Cl)nc2)cc1 (stereo unspecified)	.	0	-4	3771	-1
COC(=O)c1c(N)[nH]c(C(=O)c2ccccc2)c1-c1ccccc1Br	.	-1	-11	4351	2
COc1ccc(OC)c(-c2cc(C(=O)Nc3cc(C)n(Cc4ccc(Cl)cc4)n3)no2)c1	5	-2	-3	23480*	-7
COc1ccc(CN2C(=O)C(CC(=O)NC3CCCCC3)CC(C(=O)N(C(C)C)C(C)C)=C2C)cc1 (stereo unspecified)	.	0	4	3738	0
COc1ccc(CN/C=C2\CCCCC2=O)cc1	-21	?	-4	22197*	1
O=S(=O)(Nc1cccnc1)c1ccc2c(c1)OCCO2	-4	-1	1	3519	1
Nc1nnc(SCC(=O)N2CCN(c3cccc(Cl)c3)CC2)n1-c1ccccc1	9	0	-3	23616*	-3
CS(=O)(=O)N1N=C(c2ccc3nccnc3c2)CC1c1ccccc1 (stereo unspecified)	1	1	1	24132*	0
Cc1cc(C)nc(NS(=O)(=O)c2ccc(NC(=O)CCN3C(=O)c4ccccc4C3=O)cc2)n1	0	-2	-4	16582*	0
SMILES	BJeLR lethal	BoNT A protease	BoNT F protease	Bead autofluor	Anthrax LF prot
O=C(CCCc1ccccc1)N1CCN(C2CCCCC2)CC1	-2	.	.	.	.
CC(C)Cc1csc(NC(=O)c2ccc(Br)cc2)c1C(=O)O	-2	0	-11	4613	0
CC(C)(C)Cc1c(-c2ccc(F)cc2)nc2ccc(Br)cn12	.	0	-6	3848	-2
COc1cccc(C(=O)O)c1OS(=O)(=O)c1ccc(C)cc1	.	0	0	3794	-8
CCN(CC)C(=O)C1=C(C)N(Cc2ccccc2)C(=O)C(CC(=O)NCc2ccco2)C1 (stereo unspecified)	.	0	3	3690	-2
O=C(Nc1cccn(Cc2c(Cl)cccc2Cl)c1=O)c1ccccc1Cl	6	?	-5	21806*	-6
N/C(=N\OC(=O)c1ccc(F)cc1)c1ccc(Br)cc1	10	0	-3	4385	-8
O=C(NC1CCCCC1)C1c2ccccc2OCC(=O)N1CCc1c[nH]c2ccccc12 (stereo unspecified)	.	0	-7	5849	2
Cn1c(=O)oc2cc(S(=O)(=O)N3CCN(c4cccc(Cl)c4)CC3)ccc21	1	2	1	22890*	0
CCc1c(C#N)c(N)nc(SCC(=O)OCc2ccccc2)c1C#N	-1	-3	-6	17979*	-6
O=c1c2cc(N3CCOCC3)ccc2[nH]c(=S)n1Cc1ccco1	0	?	?	?	?
O=C(Nc1nc(-c2ccccc2)cs1)c1cccs1	4	0	-6	3095	-4
CC(C)Cc1ccc(-c2cc3nc(NCCCn4ccnc4)ccn3n2)cc1	.	-1	-12	3410	-3
CC1(C(=O)NC(=S)N(CCC#N)c2ccccc2)CC1(Cl)Cl (stereo unspecified)	-4	3	4	21445*	-7
CCOC(=O)c1ccc(N2C(=O)CC(N3CCCC(C)C3)C2=O)cc1 (stereo unspecified)	-10	-5	-8	25079*	-1
CCn1c(SCC(=O)c2c[nH]c3ccccc23)nnc1-c1cccs1	11	.	.	.	.
CCOc1ccc(C(=O)CSCC(=O)O)cc1	16	-1	-2	4752	-2
CN(Cc1ccccc1)C(=O)c1cnc2n(c1=O)CCS2	-4	?	4	19652*	1
CC(c1cccs1)N(C(=O)Nc1ccccc1)C1CCCCC1 (stereo unspecified)	2	1	3	21824*	0
O=C(CN1CCCCCC1)NCc1ccccc1	.	-1	-2	4374	5
Cc1c2cc(O)c(=O)cc-2oc2cc(O)c(O)cc12	19	9	-18	17336*	-15
COc1ccc(CSc2nnc(-c3ccncc3)n2N)cc1	-2	-3	5	4024	3
CCc1noc(C)c1C(=O)NCCc1ccc(S(N)(=O)=O)cc1	-1	2	5	?	0
C=CCn1c(N)c(C(=O)N2CCN(C)CC2)sc1=S	-1	2	0	22789*	-7
O=C(OC1CCN(c2ncc(C(F)(F)F)cc2Cl)CC1)c1ccccc1	9	1	0	22198*	-3
Cc1ccc(CSCC(=O)Nc2ccc3c(c2)OCO3)cc1	6	0	-1	22179*	-5
